Assay outcomes: PubChem, several laboratories
TROY signal inh = inhibitors of TROY-driven NF-kB signaling, primary screen, Q293 LMP1-TROYcd cells, NF-kB luciferase, uHTS; Q293 LMP1-TROYcd NF-kB luciferase reporter, 4 h; hit rate 0.98% among 360,000; AID 1347056, 2019; inhibition, % at 10 µM;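 active = compounds whose plate-normalised and pattern-corrected inhibition of the luciferase reporter signal at the single screening dose is 50% or more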
HSF1 activator = HSF-1 activators, primary screen, NIH3T3-HGL cells, MG132 stress, luminescence, single point; NIH3T3-HGL HSF-1 luciferase reporter, 8 h; 100% = twice DMSO control signal; activation, % at 9 µM; hit rate 1.7% among 300,000; AID 504408, 2011;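 active = mean replicate activation of at least 50% with a set share of replicates each reaching 50%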;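 note: 0% = median of the neutral control wells and 100% = twice that signal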
HSF1 inh = HSF1 inhibitors in luciferase reporter cells, primary screen, cell-based, NIH3T3, luminescence | NIH3T3-HGL HSE-luciferase, MG132-induced, luminescence 8 h; active compounds read low | activity change, negative = inhibition, % at 7.5 µM (by protocol) | hit rate 0.77% among 300,000;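 active = more than half of replicate wells show activity change below -50%, luminescence cut by over half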;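 note: luciferase reports HSF-1 transcriptional activity via heat shock element; 0% = median of DMSO wells and -100% = zero luminescence signal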
TWEAK Fn14 block = inhibitors of TWEAK-Fn14 signaling, primary screen, luciferase reporter cells, uHTS; inhibition, % at 10 µM; hit rate 2% among 360,000; TWEAK-stimulated Fn14 reporter cells, luciferase luminescence, 8 h; in the data active = inhibition above about 50%
EBV LMP1 NFkB = EBV LMP1-driven NF-kappaB luciferase reporter inhibitors, primary screen, cell-based, luminescence, single point | LMP1-induced NF-kappaB luciferase reporter cells | inhibition, % at 12.5 µM | hit rate 0.69% among 350,000; in the data active = inhibition above about 41%;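 note: 0% = neutral control wells and 100% = reference inhibitor control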
LGR2 antag = inhibitors of bursicon-induced LGR2 CRE-luciferase signal, primary screen, cell-based, HEK293, CRE-luciferase reporter, bursicon stimulation | Drosophila bursicon receptor LGR2 (rickets) | inhibition, % at 9.99 µM | hit rate 0.35% among 380,000 | bursicon-stimulated, 4 h;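 active = drop in luminescence signal, shown as inhibition above about 50% in the replicate tests, limit read from the data, passing the limit was not always enough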;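 note: agonist challenge used bursicon conditioned medium at about half maximal strength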
The depositor's hits bear a star; ! = not confirmed by another sample. This is a sample that favours compounds with a hit; in the whole collection about 3.6% have one here.

What do the screens show for `CCCN(C)C[C@@H]1OCCCC[C@H](C)Oc2ccc(NC(=O)Nc3cccc4ccccc34)cc2C(=O)N([C@H](C)CO)C[C@@H]1C`?
LGR2 antag: -8

How did Cc1ccc(CNc2ccc3c(c2)nc(C)n3C)cc1 do in these assays?
TROY signal inh: 42; HSF1 activator: 6; HSF1 inh: 9; TWEAK Fn14 block: 48; EBV LMP1 NFkB: 20; LGR2 antag: 29

What do the screens show for `CCC(=O)N1CCN(c2ccc(NC(=O)c3ccc4ccccc4c3)cc2)CC1`?
TROY signal inh: -8; HSF1 activator: 66*; HSF1 inh: 28; TWEAK Fn14 block: 10; EBV LMP1 NFkB: 9; LGR2 antag: -2

Results for O=C(CCc1nc2ccccc2c(=O)[nH]1)NCc1ccco1 ?
TROY signal inh: 10; HSF1 activator: -71; HSF1 inh: -65*; TWEAK Fn14 block: 6; EBV LMP1 NFkB: 3; LGR2 antag: -25

Results for O=C([C@H]1[C@H](CO)[C@H]2Cn3c(cccc3=O)[C@H]2N1Cc1ccccn1)N1CCC(Cc2ccccc2)CC1 ?
LGR2 antag: 7

Results for COc1ccc(N2CCN(C(=O)c3ccc4c(=O)n(CCc5ccc(OC)c(OC)c5)c(=O)[nH]c4c3)CC2)cc1 ?
TROY signal inh: 13; HSF1 activator: 8; HSF1 inh: 6; TWEAK Fn14 block: 59*; EBV LMP1 NFkB: -9; LGR2 antag: 3

How did COc1ccc(S(=O)(=O)Nc2ccc3c(c2)C(=O)N([C@@H](C)CO)C[C@H](C)[C@H](CN(C)S(=O)(=O)c2cccs2)OCCCC[C@H](C)O3)cc1 do in these assays?
LGR2 antag: 25

What do the screens show for `CCCc1ccc(-c2ccc(F)c(N)c2)nc1`?
TROY signal inh: 63*; HSF1 activator: -5; HSF1 inh: 1; TWEAK Fn14 block: 89*; EBV LMP1 NFkB: 69*; LGR2 antag: 79*

How did COc1cc([C@@H]2[C@H]3CN(C)CC=C3C(C#N)=C(N)C2(C#N)C#N)cc2c1OCO2 do in these assays?
TROY signal inh: 60*!; HSF1 activator: -4; HSF1 inh: -9; TWEAK Fn14 block: 63*!; EBV LMP1 NFkB: -10; LGR2 antag: -2

Results for Cc1ccc(S(=O)(=O)N(C)C[C@H]2Oc3ccc(NC(=O)Cn4cnnn4)cc3CC(=O)N([C@H](C)CO)C[C@H]2C)cc1 ?
LGR2 antag: 16

How did CCOC(=O)c1sc(NC(=O)c2cc(-c3ccccc3)nc3ccccc23)c(C#N)c1C do in these assays?
TROY signal inh: 63*; HSF1 activator: -28; HSF1 inh: -5; TWEAK Fn14 block: 62*; EBV LMP1 NFkB: 25

What do the screens show for `Cc1cc(Br)c2[nH]cc(CCNC(=O)c3ccco3)c2c1`?
TROY signal inh: -34; HSF1 activator: -77; HSF1 inh: -69*; TWEAK Fn14 block: -2; EBV LMP1 NFkB: -3; LGR2 antag: 13

Results for C[C@H](CO)N1C[C@H](C)[C@H](CN(C)S(=O)(=O)c2ccc(F)cc2)Oc2ncc(C#Cc3cccc(F)c3)cc2C1=O ?
LGR2 antag: 9

How did CC(=O)N(C)C[C@H]1Oc2ncc(-c3ccc(C)cc3)cc2C(=O)N([C@@H](C)CO)C[C@H]1C do in these assays?
LGR2 antag: 8

Results for C[C@@H]1CCCCO[C@@H](CN(C)Cc2ccc(C(=O)O)cc2)[C@H](C)CN([C@@H](C)CO)C(=O)c2cc(NC(=O)Nc3cccc4ccccc34)ccc2O1 ?
LGR2 antag: 1

What do the screens show for `COc1ccc(NC(=O)N(C)C[C@@H]2Oc3ccc(NC(=O)c4ccncc4)cc3CC(=O)N([C@H](C)CO)C[C@@H]2C)cc1`?
LGR2 antag: -26
